Assay results published in ChEMBL document CHEMBL3988442, “University of Dundee, Small-Polar-MMV Screening Library” (2021).
For some of these results: Potency and affinity values are given separately.

Key:
Parameters in all cases: scale not given: direction of the effect not stated beside the values
[1] = target: Protein translocase subunit SecA (Escherichia coli (strain K12)) (UniProt P10408); test: Assay to Identify E. coli SecA ATPase Inhibitors; assay type: functional; details: 30 µM
[2] = target: T1, Ubiquitin-activating enzyme e1, putative (Leishmania donovani (strain BPK282A1)) (UniProt E9BSI1); test: Leishmania donovani Ubiquitin Activating Enzyme (LdE1); assay type: functional; details: 30 µM
T1 sequence (whole entry): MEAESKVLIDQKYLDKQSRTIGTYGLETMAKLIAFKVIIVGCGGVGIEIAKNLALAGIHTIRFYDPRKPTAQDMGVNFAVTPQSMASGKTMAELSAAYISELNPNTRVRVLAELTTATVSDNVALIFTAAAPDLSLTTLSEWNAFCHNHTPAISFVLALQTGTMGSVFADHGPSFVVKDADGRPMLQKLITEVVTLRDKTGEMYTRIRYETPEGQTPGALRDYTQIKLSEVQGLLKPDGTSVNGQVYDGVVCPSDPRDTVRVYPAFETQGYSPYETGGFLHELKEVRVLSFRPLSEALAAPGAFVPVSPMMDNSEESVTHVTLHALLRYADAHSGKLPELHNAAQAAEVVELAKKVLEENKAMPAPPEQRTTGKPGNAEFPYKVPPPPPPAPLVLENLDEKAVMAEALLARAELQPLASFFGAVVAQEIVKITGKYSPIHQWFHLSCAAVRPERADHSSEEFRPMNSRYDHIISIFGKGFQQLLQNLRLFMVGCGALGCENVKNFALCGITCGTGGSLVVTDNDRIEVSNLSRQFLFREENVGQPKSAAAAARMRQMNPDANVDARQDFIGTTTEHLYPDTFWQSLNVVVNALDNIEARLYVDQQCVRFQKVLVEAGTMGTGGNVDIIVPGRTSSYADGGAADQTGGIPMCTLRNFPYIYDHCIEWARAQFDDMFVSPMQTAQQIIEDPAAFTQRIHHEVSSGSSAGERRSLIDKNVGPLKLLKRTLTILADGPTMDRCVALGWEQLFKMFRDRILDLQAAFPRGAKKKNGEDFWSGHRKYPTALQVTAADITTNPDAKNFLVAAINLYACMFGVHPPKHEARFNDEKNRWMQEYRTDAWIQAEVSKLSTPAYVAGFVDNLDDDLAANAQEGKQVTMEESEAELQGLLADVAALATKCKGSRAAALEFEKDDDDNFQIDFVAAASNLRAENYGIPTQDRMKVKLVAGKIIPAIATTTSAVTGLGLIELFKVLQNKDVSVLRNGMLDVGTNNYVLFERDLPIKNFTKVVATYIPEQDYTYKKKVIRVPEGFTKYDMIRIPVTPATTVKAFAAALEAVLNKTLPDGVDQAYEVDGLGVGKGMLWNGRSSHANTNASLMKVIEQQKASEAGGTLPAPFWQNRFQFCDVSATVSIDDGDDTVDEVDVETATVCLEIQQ

[3] = target: AMP-activated protein kinase, AMPK (Homo sapiens) (UniProt P54646+O43741+P54619+Q9UGJ0+Q9Y478+Q13131+Q9UGI9); test: AMP-dependent Kinase enzyme assay. An in vitro enzyme assay that detects ADP turnover that is directly proportional to AMPK activity. This uses naive AMPK that is activated during the assay with MK-8722; assay type: functional; details: 30 µM
[4] = target: Sialic acid-binding Ig-like lectin 9 (Homo sapiens) (UniProt Q9Y336); test: Hs-Siglec9 ALPHAscreen SOP 20170721; details: 10 µM
Chain of Sialic acid-binding Ig-like lectin 9 (Homo sapiens) (Q9Y336 whole entry): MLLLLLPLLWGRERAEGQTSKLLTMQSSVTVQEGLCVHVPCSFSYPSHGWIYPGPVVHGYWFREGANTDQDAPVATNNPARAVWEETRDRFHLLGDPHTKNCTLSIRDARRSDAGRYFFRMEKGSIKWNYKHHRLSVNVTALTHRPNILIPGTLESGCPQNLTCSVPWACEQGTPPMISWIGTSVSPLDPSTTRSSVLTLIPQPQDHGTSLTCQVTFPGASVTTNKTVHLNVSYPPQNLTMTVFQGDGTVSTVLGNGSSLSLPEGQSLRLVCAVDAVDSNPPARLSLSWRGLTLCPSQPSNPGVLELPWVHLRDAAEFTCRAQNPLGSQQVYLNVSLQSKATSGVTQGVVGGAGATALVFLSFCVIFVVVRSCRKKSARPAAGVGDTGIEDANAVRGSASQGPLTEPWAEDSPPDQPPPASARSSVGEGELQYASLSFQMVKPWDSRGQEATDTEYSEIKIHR

Trypanosoma cruzi = test: Trypanosoma cruzi phosphomannomutase and mannose-1-phosphate guanylyltransferase assay; assay type: functional; details: 10 µM
[5] = target: T2, Arginase-2, mitochondrial (Homo sapiens) (UniProt P78540); test: in vitro enzyme assay to detect the production of urea directly proportional to the activity of Arginase II; assay type: functional; details: 33.3 µM; further: in the data most compounds retested in dose-response had high values
T2 sequence (whole entry): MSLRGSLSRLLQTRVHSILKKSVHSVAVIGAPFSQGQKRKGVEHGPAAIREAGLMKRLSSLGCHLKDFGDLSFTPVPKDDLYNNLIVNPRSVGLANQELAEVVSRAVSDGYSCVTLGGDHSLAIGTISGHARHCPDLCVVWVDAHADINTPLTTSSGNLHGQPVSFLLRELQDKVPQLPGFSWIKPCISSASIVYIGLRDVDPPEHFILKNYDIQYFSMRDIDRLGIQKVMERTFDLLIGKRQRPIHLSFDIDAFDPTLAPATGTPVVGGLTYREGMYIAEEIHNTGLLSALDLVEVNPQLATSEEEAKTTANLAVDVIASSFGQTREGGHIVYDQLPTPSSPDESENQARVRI

[6] = target: T3, Proteasome subunit beta (Trypanosoma cruzi) (UniProt O96673); test: Trypanosoma cruzi proteasome chymotrypsin-like activity (TcProtChymo) assay.; further: in the data most compounds retested in dose-response had high values; assay type: functional; details: 9.37 µM
T3 sequence (whole entry): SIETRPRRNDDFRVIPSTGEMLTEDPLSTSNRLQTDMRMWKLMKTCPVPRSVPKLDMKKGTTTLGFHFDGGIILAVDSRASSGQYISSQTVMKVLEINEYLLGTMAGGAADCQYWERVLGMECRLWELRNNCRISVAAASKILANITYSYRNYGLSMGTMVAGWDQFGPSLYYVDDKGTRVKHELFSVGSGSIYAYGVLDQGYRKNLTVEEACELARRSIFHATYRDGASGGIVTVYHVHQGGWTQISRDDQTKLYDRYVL

Homo sapiens = species: Homo sapiens; test: To identify inhibition of the IFN signalling (Jak-Stat) pathway via expression of an eGFP reporter gene under the control of an IFN-stimulated response element (ISRE) containing MxA promoter.; assay type: functional; details: 30 µM
[7] = target: T4, Tyrosyl-tRNA synthetase, putative (Trypanosoma cruzi (strain CL Brener)) (UniProt Q4DSP6); test: Trypanosoma cruzi tyrosyl tRNA synthetase (TcYRS) _High Tyrosine SOP; assay type: functional; details: 30 µM; further: in the data most compounds retested in dose-response had high values
T4 sequence (whole entry): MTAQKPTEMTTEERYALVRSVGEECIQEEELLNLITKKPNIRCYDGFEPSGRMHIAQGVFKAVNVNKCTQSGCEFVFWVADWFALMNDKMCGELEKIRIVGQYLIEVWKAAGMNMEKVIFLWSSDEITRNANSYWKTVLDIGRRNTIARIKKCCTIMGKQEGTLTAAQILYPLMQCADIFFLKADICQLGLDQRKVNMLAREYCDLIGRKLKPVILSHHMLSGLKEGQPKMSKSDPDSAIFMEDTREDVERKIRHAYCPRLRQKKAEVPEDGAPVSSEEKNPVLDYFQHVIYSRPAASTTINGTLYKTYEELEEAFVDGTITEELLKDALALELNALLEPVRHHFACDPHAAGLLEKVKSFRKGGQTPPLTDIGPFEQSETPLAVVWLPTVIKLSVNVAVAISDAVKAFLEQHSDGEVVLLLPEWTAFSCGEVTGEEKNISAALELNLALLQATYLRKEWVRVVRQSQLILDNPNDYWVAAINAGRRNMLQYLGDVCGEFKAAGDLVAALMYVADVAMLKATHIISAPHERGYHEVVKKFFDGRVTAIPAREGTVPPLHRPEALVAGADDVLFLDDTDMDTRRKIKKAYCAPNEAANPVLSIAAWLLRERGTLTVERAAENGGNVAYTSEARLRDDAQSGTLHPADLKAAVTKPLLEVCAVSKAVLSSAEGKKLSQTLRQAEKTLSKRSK

[8] = target: T4, Tyrosyl-tRNA synthetase, putative (Trypanosoma cruzi (strain CL Brener)); test: Trypanosoma cruzi tyrosyl tRNA synthetase (TcYRS) SOP; assay type: functional; details: 30 µM
[9] = target: Chromo domain-containing protein 1 (Saccharomyces cerevisiae (strain ATCC 204508 / S288c) (Baker's yeast)) (UniProt P32657); test: ScCHD-1 Enzyme Inhibition Assay; assay type: functional; details: 30 µM; further: in the data most compounds retested in dose-response had high values
Chain of Chromo domain-containing protein 1 (Saccharomyces cerevisiae (strain ATCC 204508 / S288c) (Baker's yeast)) (P32657 whole entry, the tested form may be a part): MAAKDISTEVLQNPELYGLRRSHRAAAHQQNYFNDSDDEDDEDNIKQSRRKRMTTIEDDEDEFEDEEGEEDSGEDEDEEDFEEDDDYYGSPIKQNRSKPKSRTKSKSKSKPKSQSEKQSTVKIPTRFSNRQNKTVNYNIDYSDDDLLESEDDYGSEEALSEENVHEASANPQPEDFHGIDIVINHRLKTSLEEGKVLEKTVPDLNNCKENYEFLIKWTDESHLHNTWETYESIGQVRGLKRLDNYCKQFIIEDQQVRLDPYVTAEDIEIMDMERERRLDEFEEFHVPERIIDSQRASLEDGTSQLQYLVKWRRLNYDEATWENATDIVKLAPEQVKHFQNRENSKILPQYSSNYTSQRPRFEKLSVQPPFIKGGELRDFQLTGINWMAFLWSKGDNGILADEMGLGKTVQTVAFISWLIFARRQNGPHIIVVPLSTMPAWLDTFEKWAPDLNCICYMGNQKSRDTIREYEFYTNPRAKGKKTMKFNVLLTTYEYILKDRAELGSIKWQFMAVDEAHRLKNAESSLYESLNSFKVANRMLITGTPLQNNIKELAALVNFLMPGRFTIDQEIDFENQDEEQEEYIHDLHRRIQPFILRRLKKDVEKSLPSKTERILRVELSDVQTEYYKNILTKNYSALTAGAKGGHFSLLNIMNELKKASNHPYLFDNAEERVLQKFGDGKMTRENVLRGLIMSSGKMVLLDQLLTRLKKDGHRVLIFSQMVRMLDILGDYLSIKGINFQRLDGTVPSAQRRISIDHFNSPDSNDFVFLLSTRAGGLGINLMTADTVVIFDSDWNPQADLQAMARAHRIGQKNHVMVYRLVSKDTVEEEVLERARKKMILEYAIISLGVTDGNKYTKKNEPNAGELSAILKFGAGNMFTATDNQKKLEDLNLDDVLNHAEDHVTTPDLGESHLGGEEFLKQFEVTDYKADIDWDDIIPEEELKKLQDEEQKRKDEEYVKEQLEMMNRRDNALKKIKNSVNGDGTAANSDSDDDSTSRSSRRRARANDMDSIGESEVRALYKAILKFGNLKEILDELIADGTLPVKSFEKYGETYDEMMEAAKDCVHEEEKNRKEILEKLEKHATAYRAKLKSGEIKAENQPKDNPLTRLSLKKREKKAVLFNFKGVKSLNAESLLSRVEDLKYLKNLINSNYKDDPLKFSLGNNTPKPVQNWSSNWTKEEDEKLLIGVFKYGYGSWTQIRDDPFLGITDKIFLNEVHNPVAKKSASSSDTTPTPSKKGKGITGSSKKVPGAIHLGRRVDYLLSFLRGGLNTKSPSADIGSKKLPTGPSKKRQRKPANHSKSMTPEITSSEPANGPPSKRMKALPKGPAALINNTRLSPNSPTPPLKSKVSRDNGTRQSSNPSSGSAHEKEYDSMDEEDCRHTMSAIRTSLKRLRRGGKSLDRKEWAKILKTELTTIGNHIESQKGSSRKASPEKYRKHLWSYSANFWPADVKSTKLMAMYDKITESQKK

Chain of Protein translocase subunit SecA (Escherichia coli (strain K12)) (P10408 whole entry): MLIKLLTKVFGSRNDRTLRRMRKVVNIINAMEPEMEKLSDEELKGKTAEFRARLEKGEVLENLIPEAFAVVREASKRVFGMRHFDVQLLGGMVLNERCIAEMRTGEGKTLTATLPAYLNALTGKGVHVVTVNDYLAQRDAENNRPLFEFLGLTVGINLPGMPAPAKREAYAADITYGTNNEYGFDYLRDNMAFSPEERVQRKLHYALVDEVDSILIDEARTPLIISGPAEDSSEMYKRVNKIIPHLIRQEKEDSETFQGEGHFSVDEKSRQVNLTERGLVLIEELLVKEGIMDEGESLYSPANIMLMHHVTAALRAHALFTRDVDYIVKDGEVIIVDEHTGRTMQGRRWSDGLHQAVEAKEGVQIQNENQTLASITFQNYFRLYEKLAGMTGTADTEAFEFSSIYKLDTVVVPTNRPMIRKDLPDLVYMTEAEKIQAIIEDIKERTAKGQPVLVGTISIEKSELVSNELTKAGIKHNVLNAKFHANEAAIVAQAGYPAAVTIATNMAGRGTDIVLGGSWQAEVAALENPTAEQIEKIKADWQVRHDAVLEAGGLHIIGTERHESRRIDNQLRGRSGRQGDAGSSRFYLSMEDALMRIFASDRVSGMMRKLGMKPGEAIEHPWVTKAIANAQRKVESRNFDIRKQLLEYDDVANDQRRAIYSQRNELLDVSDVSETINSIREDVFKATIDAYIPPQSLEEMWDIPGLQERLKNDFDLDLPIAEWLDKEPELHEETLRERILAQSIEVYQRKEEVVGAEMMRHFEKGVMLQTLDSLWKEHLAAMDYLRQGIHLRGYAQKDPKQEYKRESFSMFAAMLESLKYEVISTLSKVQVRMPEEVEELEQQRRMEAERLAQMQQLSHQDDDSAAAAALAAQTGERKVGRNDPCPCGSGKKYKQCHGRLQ

Compound	Percent Effect [1]	Percent Effect [2]	Percent Effect [3]	Percent Effect [4]	Percent Effect (Trypanosoma cruzi)	Percent Effect [5]	Percent Effect [6]	Percent Effect (Homo sapiens)	Percent Effect [7]	Percent Effect [8]	Percent Effect [9]
CC(C(=O)N1CCC(Nc2cccnn2)CC1)n1ccnc1 (stereo unspecified)	-2.11%	5.41%	-6.39%	14.9%	4.43%	-3.21%	3.42%	11.9%	3.45%	6.17%	-6.18%
Cc1cc(F)ccc1CNCCn1cccn1	-2.76%	-1.39%	-3.57%	0.503%	5.15%	-0.883%	8.95%	1.75%	1.05%	2.56%	-0.034%
O=C(NCCN1CCCCCC1=O)c1n[nH]c(=O)c2ccccc12	-2.33%	15.6%	17.8%	-3.89%	-11.1%	2.13%	6.42%	27.5%	-6.8%	9.76%	-3%
Cn1cccc1C(=O)N1CC[C@H]2C[C@@H](c3ccncn3)O[C@@H]2C1	-5.79%	13.5%	3.37%	-2.88%	-0.684%	6.69%	14.6%	2.31%	4.32%	5.13%	-0.0971%
COCCNC(=O)NCCc1ccn(-c2ccccc2)n1	-3.6%	-3.8%	7.66%	4.04%	5.64%	-0.215%	13.7%	5.09%	-4.17%	10.1%	-16.7%
CCOC(=O)CCC(=O)NC(C)c1ccc(NC(=O)CC)cc1 (stereo unspecified)	-1.67%	7.89%	2.06%	-5.73%	-1.66%	1.18%	9.88%	6.92%	6.38%	13%	-3.37%
CCOc1ccc(Cl)cc1C1CCCN1 (stereo unspecified)	-3.13%	10.5%	4%	1.21%	3.21%	-11.8%	13.5%	2.15%	0%	7.79%	-2.96%
CNC(=O)C1Cn2ccnc2C2(CCN(CCF)CC2)O1 (stereo unspecified)	-1.42%	5.2%	2.6%	-5.27%	-8.97%	0.645%	13.1%	15.2%	3.17%	3.85%	-5.68%
Cc1ccc2nc(C3CCN(CCO)CC3)nn2c1	1.65%	10.7%	6.44%	9.27%	-2.51%	-59.7%	4.79%	23.1%	2.08%	10%	-0.68%
Cc1oc(C(=O)O)cc1S(=O)(=O)Nc1cc(Cl)ccc1F	-4.85%	5.2%	-3.17%	6.3%	0.374%	-1.42%	-6.59%	2.33%	3.88%	2.44%	-4.3%
Cc1ccc(NC2CCN(C(=O)c3cccc(F)c3F)CC2)nn1	0.567%	-6.33%	2.51%	4.94%	0.308%	-0.645%	1.54%	10.2%	4.17%	5.06%	-24.5%
